The target of the test is Concanavalin-A (Canavalia ensiformis) (UniProt P02866). Kind of test: compounds binding concanavalin A lectin – biochemical, small-molecule microarray, Alexa647 label, 635 nm, artefact control for SMM control protein annotation, primary screen (AID 1127).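 Also: z combines 667 nm emission intensity with signal-to-noise across three replicate slides.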 As to conditions: ConA-A647 binding fluorescence, higher = more signal.
Concanavalin-A (Canavalia ensiformis), sequence (P02866 whole entry, looked up): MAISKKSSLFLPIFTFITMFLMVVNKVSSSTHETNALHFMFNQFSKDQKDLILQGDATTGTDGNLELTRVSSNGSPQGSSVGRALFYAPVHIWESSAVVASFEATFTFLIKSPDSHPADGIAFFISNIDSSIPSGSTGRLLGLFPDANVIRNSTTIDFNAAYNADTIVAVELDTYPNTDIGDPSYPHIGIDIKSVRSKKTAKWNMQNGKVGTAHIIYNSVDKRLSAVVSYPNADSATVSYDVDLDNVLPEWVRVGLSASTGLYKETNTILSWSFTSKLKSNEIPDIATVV
For the molecule `NC(=O)NCC#Cc1ccc2c(c1)[C@]1(C(=O)N2)[C@H](C(=O)N2CCCCCCC2)[C@H]2C(=O)O[C@H](c3ccccc3)[C@H](c3ccccc3)N2[C@@H]1c1ccc(O)cc1`, the composite z-score came out at 1.09.
Molecule `COCCOC(=O)N1C(=O)[C@@]2(c3cc(C#CC4=CCCCC4)ccc31)[C@H](C(=O)N1CCN(c3ncccn3)CC1)[C@H]1C(=O)O[C@H](c3ccccc3)[C@H](c3ccccc3)N1[C@@H]2c1ccccc1OCCO` returned a composite z-score of 1.11.
`COCCOC(=O)N1C(=O)[C@@]2(c3cc(C#CC4(O)CCCCCC4)ccc31)[C@H](c1ccccc1OCCO)N1[C@H](c3ccccc3)[C@H](c3ccccc3)OC(=O)[C@H]1[C@@H]2C(=O)N1CCCCCCC1`: the composite z-score is 0.992.
The molecule `CCCCC=C[C@@H](NC(=O)c1ccc(C(F)(F)F)cc1)c1ccccc1` had a composite z-score of -0.792.
To `C=CCC(OC(C)=O)[C@@H]1[C@@H](N(Cc2ccc(-c3ccccc3)cc2)C(=O)c2ccc(C)cc2)c2cc(OCCCO)ccc2N1C(=O)c1ccc2ccccc2c1` (stereo partly specified) belongs -0.328.
In turn, `CCCCC(=C=CC[C@@H](O)c1cccc(OCCO)c1)CCO` displayed a composite z-score of -0.0305.
With `CCOC(=O)C[C@H]1[C@H](OC(=O)Cc2ccc3c(c2)OCO3)[C@@H](NC(=O)c2ccccc2)c2cc(OCCCO)ccc2N1C(=O)Cc1ccc(OC)cc1`, the composite z-score came out at 0.808.
Then `CCCCN1CC=CC23O[C@@H]4C=CCOC(=O)[C@@H]4[C@H]2C(=O)N(C(CO)C(C)C)[C@@H]3C1=O` (stereo partly specified), with -0.868.
To `COC(=O)[C@@]1(Cc2ccc(OC)cc2)[C@@H]2[C@@H](CC(=O)[C@H]2CC(=O)C(=O)N2CCCC2)CN1C(=O)c1ccccc1` belongs 1.18; to `COC(=O)c1c(CC[C@@H](CO)NC(=O)N[C@@H](Cc2ccccc2)Cn2cc(-c3cncn3C)nn2)oc(C(C)=O)c1C(=O)OC`, 1.07.
On to `C=CCC(OC(C)=O)[C@@H]1[C@@H](N(Cc2ccc(-c3cccc(C(F)(F)F)c3)o2)C(=O)c2cccc3ccccc23)c2cc(OCCCO)ccc2N1C(=O)c1ccc2ccccc2n1` (stereo partly specified), for which the composite z-score was -0.18.
With `CC(=O)NCCCC[C@@H]1NC(=O)[C@H]2C[C@@H](C(=O)NCCCCCC[N+](C)(C)C)[C@@H](c3ccc(O)cc3)N2C1=O`, the composite z-score was 0.682.
For the molecule `N#Cc1ccc(C(O)C2C=CC3C(=O)NC(=O)C3N2Nc2ccccn2)cc1` (stereo unspecified), the composite z-score is 0.468.
In turn, `C=CCNC(=O)[C@H]1[C@@H]2C(=O)O[C@@H](c3ccccc3)[C@@H](c3ccccc3)N2[C@@H](c2ccccc2OCCO)[C@]12C(=O)N(C(=O)OCCOC)c1ccccc12` yielded a composite z-score of 1.13.
`C=CC[C@]1(C(=O)NCc2ccccc2)COC(c2ccc(OCCCO)cc2)=N1` came in with a composite z-score of -0.507.
As for `COc1cc2c(cc1O)C(C1CC1)N(Cc1ccc([N+](=O)[O-])o1)CC2` (stereo unspecified), the composite z-score was 0.934.
In turn, `CCOC(=O)C[C@H]1[C@H](OC(=O)c2ccc(C(=O)c3ccccc3)cc2)[C@@H](NC(=O)c2ccc3ccccc3c2)c2cc(OCCCO)ccc2N1C(=O)c1ccc2ccccc2n1` registered a composite z-score of 0.707.
`CC(C)(C)N1CC=CC23O[C@@H]4/C=C\CCCOC(=O)C4[C@H]2C(=O)N(CCCCCCO)[C@@H]3C1=O` (stereo partly specified) showed a composite z-score of -1.42.
On to `CCC[C@@H]1C=C(C(=O)OCC)[C@H](c2ccccc2)N1S(=O)(=O)c1ccc(C)cc1`, for which the composite z-score is 1.11.
Then `O=C1OCCC=C[C@H]2OC34C=CCN(CCN5CCOCC5)C(=O)[C@H]3N(CCCO)C(=O)[C@@H]4C12` (stereo partly specified), with -0.112; and `CCOC(=O)C1=C[C@@H](C(C)(C)C)N(S(=O)(=O)c2ccc(C)cc2)[C@H]1c1ccccc1Cl`, with 1.12; and `C[C@H]1C2[C@H](Cc3ccccc3)NC(=O)[C@]23C(=O)NCC(=O)N2CCC[C@H]2C(=O)NC/C=C\C/C=C/C3[C@@H]2O[C@]12C` (stereo partly specified), with -0.351.
`COc1ccc([Si](C)(C)[C@@H]2[C@@H](CCO)O[C@]3(C(=O)N(Cc4ccccc4)c4ccc(N5C(=O)c6ccccc6Oc6ccccc65)cc43)[C@H]2C)cc1`: the composite z-score was 0.718.
Consider `COCCOC(=O)N1C(=O)[C@@]2(c3ccccc31)[C@H](C(N)=O)[C@H]1C(=O)O[C@H](c3ccccc3)[C@H](c3ccccc3)N1[C@@H]2c1ccc(OCCO)cc1`, for which the composite z-score came out at 1.15.
Take `COCCCNC(=O)[C@@H]1c2ccccc2C(=O)N(Cc2cc(C(F)(F)F)cc(C(F)(F)F)c2)[C@H]1c1ccc(CO)cc1`: the composite z-score was -1.06.
Regarding `NCCCC[C@@H]1NC(=O)[C@H]2C[C@@H](C(=O)NCc3ccc(F)cc3)[C@@H](c3ccc(O)cc3)N2C1=O`, the composite z-score was found to be 1.13.
For `CC(C)C[C@@H]1NC(=O)[C@H]2C[C@@H](C(=O)NCCCCCNC(=O)CS)[C@@H](c3ccc(O)cc3)N2C1=O`, the composite z-score was determined as 0.885.
In the case of `COC(=O)C(CC#Cc1ccc2c(c1)[C@]1(C(=O)N2)[C@H](c2ccc(O)cc2)N2[C@H](c3ccccc3)[C@H](c3ccccc3)OC(=O)[C@H]2[C@@H]1C(=O)N1CCc2cc(OC)c(OC)cc2C1)C(=O)OC`, the composite z-score is 1.12.
Then `C=CCNC(=O)[C@@H]1[C@H]2C(=O)O[C@H](c3ccccc3)[C@H](c3ccccc3)N2[C@H](c2ccccc2OCCO)[C@@]12C(=O)N(C(=O)OCCOC)c1ccc(C#CCCO)cc12`, with 0.953; and `COc1ccc(CCNC(=O)[C@@]2(Sc3ccc(C)cc3)CC(=O)N(Cc3cc(C(F)(F)F)cc(C(F)(F)F)c3)[C@@H]2c2ccc(CO)cc2)cc1`, with -3.06; and `Cc1ccccc1C(O)C1C=CC2C(=O)N(c3ccccc3)C(=O)C2N1Nc1ccccc1F` (stereo unspecified), with 1.09.
As to `NCCCC[C@@H]1NC(=O)[C@H]2C[C@@H](C(=O)NCc3ccc(F)cc3)[C@@H](c3cccc(OCCO)c3)N2C1=O`, the composite z-score came out at 0.701.
For `Cc1c(NC(=O)/C(C#N)=C/c2ccc(Cl)cc2)c(=O)n(-c2ccccc2)n1C`, the composite z-score worked out at 0.736.
`[N-]=[N+]=NCc1ccccc1C[C@]1(C(=O)N2CCOCC2)N=C(c2ccc(OCCCO)cc2)O[C@H]1c1ccccc1CN=[N+]=[N-]` gave a composite z-score of 1.14.
To `CCC(CC)C(O)C1C=CC2C(=O)N(C)C(=O)C2N1N1CCCCC1` (stereo unspecified) belongs 1.13.
The molecule `COCCOC(=O)N1C(=O)[C@@]2(c3cc(C#Cc4ccc(OC)cc4)ccc31)[C@H](c1ccc(OCCO)cc1)N1[C@H](c3ccccc3)[C@H](c3ccccc3)OC(=O)[C@H]1[C@@H]2C(=O)N1CCCCCCC1` registered a composite z-score of 0.927.
